# According to PubChem BioAssay (EPA / NIEHS):
# Activity calls are given as the source filed them. How the source made its calls: active means hit-call score of the fitted dose curve at least 0.9, where 1 is the maximum; inactive means score below 0.9.
# Tests used:
# [1] = Tanguay_ZF_120hpf_MUSC: Oregon State University Tanguay Lab 120 Hour Post-fertilization zebrafish Assay for Muscle Malformation (AID 2284401)
# In short: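 Scored as a binary brightfield endpoint at 120 hpf, fitted versus DMSO. Single dechorionated wild-type (Tropical 5D) zebrafish embryos per well, statically exposed at 28C from 6 hpf onward with final DMSO 0.64%.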
# [2] = UKN5_HCS_SBAD2_cell_viability: Viability Assessment in the University of Konstanz (UKN) Leist Lab Neurite Outgrowth Assay in human iPSC-derived immature Dorsal Root Ganglia Neurons (UKN5) (AID 2284056)
# In short: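 iPSC-derived immature peripheral neurons (SBAD2) seeded on Matrigel with CHIR99021, SU5402 and DAPT, dosed 1 h later for 24 h. Viability from Hoechst H-33342 and calcein-AM live staining, high-content imaging; bidirectional fit versus DMSO.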
# [3] = UKN5_HCS_SBAD2_neurite_outgrowth: University of Konstanz (UKN) Leist Lab Neurite Outgrowth Assay in human iPSC-derived immature Dorsal Root Ganglia Neurons (UKN5) (AID 2284070); conditions: actives raise or lower the signal
# In short: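 Thaw, seed on Matrigel (100.000 cells/cm2), dose 1 h later; at 23 h live-stain with H-33342 and calcein-AM for 60 min; image at 24 h. Neurite area fitted bidirectionally vs DMSO.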
# [4] = UKN2_HCS_IMR90_neural_migration: University of Konstanz (UKN) Leist Lab Neural Crest Cell Migration Assay in human induced IMR90 Pluripotent Stem Cells (UKN2) (AID 2284204); conditions: actives raise or lower the signal
# In short: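 High-content imaging of calcein-AM and Hoechst stained cells quantifies migration into a stopper-defined gap after 24 h compound exposure. Neural crest cells from IMR90 iPSC migrated 24 h in EGF/FGF N2-S medium before dosing; DMSO baseline.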
# [5] = UKN2_HCS_IMR90_cell_viability: Viability Assessment in the University of Konstanz (UKN) Leist Lab Neural Crest Cell Migration Assay in human induced IMR90 Pluripotent Stem Cells (UKN2) (AID 2284233);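 further: cells exposed to compound for 24 h after a 24 h migration phase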
# In short: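 After calcein-AM/Hoechst staining, viability is quantified by high-content fluorescence imaging, relative to DMSO, in iPSC (IMR90)-derived neural crest cells. Exposure lasts 24 h, starting after a 24 h migration period on PLO/laminin/fibronectin coating.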
compound,measurement,setting,value
C=CC(=O)OCC(F)(F)C(F)(F)C(F)(F)COC(=O)C=C,outcome,[1],inactive
O=C(O)C(F)(F)C(F)(F)C(F)(F)C(=O)O,outcome,[1],inactive
CN1CC=C(c2ccccc2)CC1,outcome,[2],inactive
same,outcome,[3],inactive
same,outcome,[4],inactive
same,outcome,[5],inactive
OCC(F)(F)C(F)(F)C(F)(F)C(F)(F)C(F)(F)C(F)(F)C(F)(F)C(F)(F)CO,outcome,[1],inactive
FC(F)(F)C(F)(F)C(F)(F)C(F)(F)C(F)(F)C(F)(F)I,outcome,[1],inactive
O=C(O)C(F)(F)C(F)(F)F,outcome,[1],inactive
